Screening results as filed in PubChem.
This is a sample that favours compounds with a hit; in the whole collection about 21% have one here.
ClpP mod: qHTS Assay for Activators of ClpP; Potency, µM (top dose mostly 57.5 µM), for inactives: top-dose activity change, negative = active; 340,000 compounds, 1.9% hits; purified B. subtilis ClpP, FRET peptide cleavage, 20 min; ATP-dependent Clp protease proteolytic subunit (Bacillus subtilis (strain 168)), P80244; active = well fitted falling curve with a large enough effect; inconclusive = small, poorly fitted or top-dose-only effect; inactive = no such curve, though single readings can be large or run the other way; also: potency is read from the fitted curve at half-maximal effect; the source files actives as falling curves though it sought activators and does not explain the sign; nearly all actives have a fitted effect of over 65% in size
Target sequence (P80244 whole entry, looked up): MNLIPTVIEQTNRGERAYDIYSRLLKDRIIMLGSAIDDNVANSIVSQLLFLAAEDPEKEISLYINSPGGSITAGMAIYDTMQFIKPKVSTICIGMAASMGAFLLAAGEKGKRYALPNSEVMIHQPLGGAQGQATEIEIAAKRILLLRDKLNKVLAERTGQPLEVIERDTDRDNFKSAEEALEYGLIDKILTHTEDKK
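Purified B. subtilis ClpP, 10 microg/mL final in Tris/HCl pH8 with KCl, BSA, glycerol and Tween-20, cleaved an Abz/nitrotyrosine-quenched decapeptide. Fluorescence (ex 320, em 430) was read at 0 and 20 min at room temperature. Delta was normalized to 5.8 microM ADEP and DMSO/no-enzyme controls.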
DT40 TDP1 CPT: qHTS for Inhibitors of human tyrosyl-DNA phosphodiesterase 1 (TDP1): qHTS in cells in presence of CPT | chicken DT40 Tdp1-/-;hTDP1 cells + 20 nM CPT, ATP luminescence, 48 h | Potency, µM (titrated, usually from 46.2 µM), inactives show at the top dose activity change, negative = growth inhibition, hits mostly inhibitors | 420,000 compounds, 12% hits | AID 686979, 2013; also: potency is read from the fitted curve at half-maximal effect; % is scaled to controls: 0 for no effect and ±100 for the full control effect; nearly all actives have a fitted effect of over 55% in size
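Chicken DT40 Tdp1-/- cells stably complemented with human TDP1 were seeded at 400 cells/well in medium containing 20 nM camptothecin, exposed to pin-transferred compounds, and grown at 37 °C for at least 48 hr. Viability was read as ATP luminescence.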
DRD3 antagonist: qHTS of D3 Dopamine Receptor Antagonist: qHTS; 360,000 compounds, 2.5% hits; D3R cells, DiscoveRx beta-arrestin luminescence, antagonist mode; hits give low values; AID 652054, 2013; max response, negative = inhibition, %; in the data active = max response below about -50%; inconclusive = no clear call, values can overlap the other calls; also: % is scaled to controls: 0 for no effect and ±100 for the full control effect
Target sequence (P35462 whole entry, looked up): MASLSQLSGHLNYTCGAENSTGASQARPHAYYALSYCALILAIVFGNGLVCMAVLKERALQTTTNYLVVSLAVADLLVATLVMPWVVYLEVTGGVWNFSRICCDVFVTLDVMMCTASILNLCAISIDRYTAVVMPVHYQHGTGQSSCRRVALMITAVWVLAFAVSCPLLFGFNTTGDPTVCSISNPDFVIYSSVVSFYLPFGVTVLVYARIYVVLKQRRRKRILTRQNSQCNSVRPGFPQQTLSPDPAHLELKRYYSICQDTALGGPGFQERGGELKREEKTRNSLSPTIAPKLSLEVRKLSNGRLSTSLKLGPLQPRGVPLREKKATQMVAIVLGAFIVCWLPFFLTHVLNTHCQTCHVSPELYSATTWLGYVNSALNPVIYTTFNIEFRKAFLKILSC
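Cells expressing the human receptor were seeded at 1500 cells/well, incubated overnight at 37 degrees C in 5% CO2, then exposed to library compounds with dopamine controls for 90 minutes at 37 degrees C before luminescent detection.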
DRD3 agonist: qHTS of D3 Dopamine Receptor Agonist: qHTS | D(3) dopamine receptor (Homo sapiens), P35462 | D3R DiscoveRx beta-arrestin cells, luminescence, 90 min | max activation, % | 410,000 compounds, 0.58% hits | AID 652048, 2013; in the data active = max activation above about 30%; also: 0% is about no effect
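Cells at 1500/well, incubated overnight, then treated with pinned compounds (dopamine as control) for 90 min at 37 degrees C. DiscoveRx reagent added for 30 - 60 minutes at room temperature; luminescence read.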
IL-1B inflam inh: qHTS for Inhibitors of Inflammasome Signaling: IL-1-beta AlphaLISA Primary Screen; THP-1 LPS/ATP IL-1B secretion, AlphaLISA, 16 h; hits give low values; activity change, % at 57.5 µM; 360,000 compounds, 4.7% hits; AID 743279, 2014; in the data active = activity change below about -50%; inconclusive = mostly about -30% to -49%; also: % is scaled to controls: 0 for no effect and ±100 for the full control effect
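THP-1 cells pretreated 1 hr with compounds (up to 57.5 uM final), then stimulated with LPS (250 ng/mL final) plus ATP (1.25 mM final); secreted IL-1B measured by AlphaLISA after 16 hr, decreased signal indicating inhibition.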
TDP1 cell noCPT: qHTS for Inhibitors of human tyrosyl-DNA phosphodiesterase 1 (TDP1): qHTS in cells in absence of CPT. DT40 Tdp1-/- hTDP1 cells, no CPT, ATP luminescence, 48 h. Potency, µM (highest dose often 46.2 µM), for inactives: top-dose activity change, negative = growth inhibition, most hits filed as inhibitors. 420,000 compounds, 15% hits; also: potency is read from the fitted curve at half-maximal effect; % is scaled to controls: 0 for no effect and ±100 for the full control effect; nearly all actives have a fitted effect of over 55% in size
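Cells were dispensed at 400 per well, compounds added by pin tool, plates incubated ≥48 hr at 37 °C, then CellTiter-Glo added for 30 min at room temperature before luminescence reading. Line: DT40 Tdp1-/- complemented with hTDP1; camptothecin omitted.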
Starred values were filed as active, the others as inactive; ? = inconclusive; . = not tested or not shown. Unless noted, calls follow the shape of the dose curve; as a rule, active = well fitted inhibition curve with a large enough effect; inconclusive = small, poorly fitted or top-dose-only effect; inactive = flat fitted curve, though single readings scatter.

SMILES	ClpP mod	DT40 TDP1 CPT	DRD3 antagonist	DRD3 agonist	IL-1B inflam inh	TDP1 cell noCPT
O=C(c1nn2c(C(F)(F)F)cc(-c3ccco3)nc2c1Br)N1CCCc2ccccc21	3.2%	16.4µM*	-1.7	3.3	5.6	11.6µM*
CN1N=C2c3ccccc3CCCC2C1c1ccc(F)cc1 (configuration not stated)	.	-23.0%	-8.1	-9.6	20.5	?
CCCCCn1c(NCc2ccc(OC)cc2)nc2ccccc21	-2.2%	16.4µM*	.	-29.2	.	23.1µM*
Cc1ccc(NC(=O)CN(C)S(=O)(=O)c2cccc3cccnc23)cc1C	1.1%	?	17.1	-3.1	-22.5	14.6µM*
C=CCNC(=O)/C(C#N)=C/c1ccc(SC)cc1	25.1µM*	-6.3%	-14.8	-5.4	-57.4*	?
CCCS(=O)(=O)Nc1cc(-c2cn3cccc(C)c3n2)ccc1C	4.1%	?	.	-14.4	.	18.4µM*
CCC(NC(=O)c1cc(COc2ccc(F)cc2Cl)on1)c1ccncc1 (configuration not stated)	-3.1%	23.1µM*	14.7	4.0	?	23.1µM*
Cc1cc2nc(/C=C/c3cccnc3)[nH]c2cc1C	3.8%	0.0184µM*	0.0	-1.2	6.5	0.0184µM*
CCC(C)NC(=O)c1cnn(-c2ccc(Cl)cc2)c1C1CCN(C(=O)OC(C)(C)C)CC1 (configuration not stated)	1.3%	?	.	8.8	.	?
CCOC(=O)C1CCCN(Cc2nc3ccc([N+](=O)[O-])cc3c(=O)n2-c2ccc(OC)cc2OC)C1 (configuration not stated)	0.7%	16.4µM*	-18.8	-1.0	61.9	23.1µM*
C#CCNC(=O)C[C@@H]1C[C@@]2(C(=O)OC)CC(C)(C)CC=C2N(Cc2cccc3ccccc23)C1=O	0.6%	16.4µM*	-11.0	0.2	15.9	18.4µM*
Cc1nc(Nc2ccc(S(N)(=O)=O)cc2)sc1-c1ccccc1	.	?	-6.7	6.4	-80.4*	18.4µM*
N/C(=N\OC(=O)Nc1ccc(Cl)cc1)c1ncc(C(F)(F)F)cc1Cl	-1.1%	-14.7%	0.0	-9.6	-0.7	-26.8%
COC(=O)c1ccc(/C=C(\C#N)C(=O)NC(C)c2ccccc2)cc1 (configuration not stated)	-4.2%	9.2µM*	-55.5*	0.6	-97.3*	10.3µM*
CC(=O)Nc1cc(-c2cccc(C(=O)N(C)C)c2)cn2c(-c3ccccc3)cnc12	-22.2%	?	49.0	14.3	-11.2	?
COc1cccc(CN2CCN(C(=O)c3cc(-c4cccnc4)nc4ccc(C)cc34)CC2)c1	0.9%	23.1µM*	36.2	19.5	6.1	11.6µM*
CCOC(=O)c1nc2sc3c(c2c(=O)n1C(C)C(=O)OCC)CCCC3 (configuration not stated)	.	10.3µM*	30.2	0.8	?	?
CCOc1c(OC(C)=O)ccc(/C=C/c2ccc3cccc(OC)c3n2)c1[N+](=O)[O-]	1.5%	?	-12.3	-4.3	5.1	16.4µM*
O=C(O)c1ccc(CNc2ncnc3nc[nH]c23)cc1	-1.7%	7.9%	.	.	.	-2.1%
COCCCN1C(=O)c2[nH]nc(-c3ccccc3O)c2C1c1ccc(Cl)cc1 (configuration not stated)	-3.5%	23.1µM*	-21.2	0.6	-7.5	?
COc1ccc(-n2nc(C(=O)N(C)c3cccc(C(F)(F)F)c3)c3c4ccccc4n(C)c3c2=O)cc1	1.4%	-10.2%	.	2.9	.	-10.5%
CN(Cc1cccc(F)c1)C(=O)C1CC(=O)N(Cc2ccco2)C1 (configuration not stated)	-0.5%	-1.5%	0.0	-11.9	15.1	-21.9%
CCCOC(=O)c1c(NC(=O)C2c3ccccc3Oc3ccccc32)sc2c1CCCC2	12.6µM*	?	.	-10.9	.	?
CC(C)(C)NC(=O)C(c1cc2ccccc2o1)n1c(=O)c(-c2cc3ccccc3[nH]2)nc2ccccc21 (configuration not stated)	-9.0%	?	26.6	8.8	78.9	?
COc1ccc(/C=C/C(=O)c2ccccc2O)cc1	1.5%	?	3.3	-10.4	0.0	?
SMILES	ClpP mod	DT40 TDP1 CPT	DRD3 antagonist	DRD3 agonist	IL-1B inflam inh	TDP1 cell noCPT
S=C1NCN(C2CCCCC2)CN1CCc1ccccc1	.	?	-18.3	-10.4	11.6	?
CCOC(=O)N1CCN(C(=O)c2ccc(-n3c(=S)[nH]c4ccccc4c3=O)cc2)CC1	1.5%	?	13.3	41.9*	7.6	?
CC1CN=C(c2ccccc2)O1 (configuration not stated)	.	3.3%	14.7	-0.5	-2.6	2.6%
CCC(=O)c1ccc(N2CCN(C(=O)COc3ccccc3F)CC2)c(F)c1	.	?	3.4	2.1	31.8	13µM*
Nc1c(C(=O)c2ccc(F)cc2)sc(Nc2ccccc2F)c1S(=O)(=O)c1ccc(Br)cc1	-11.0%	5.17µM*	.	-10.1	.	8.2µM*
O=C(OCc1ccccc1)N1CCC2CC1c1ccc(Cl)cc12 (configuration not stated)	-3.6%	-10.2%	?	-8.5	48.5	?
CCCCn1c(N)c(N(CCOC)C(=O)COC(=O)CCOc2ccc(C)cc2)c(=O)[nH]c1=O	0.1%	-14.9%	-18.9	1.2	0.0	-0.9%
CCOc1cc(/C=N/Nc2nc(-c3cccc(S(=O)(=O)N4CCCC4)c3)cs2)ccc1O	-8.6%	13µM*	59.7	15.1	-82.9*	8.2µM*
CCCc1nc2oc3c(NCc4ccccn4)ncnc3c2c2c1COC(C)(C)C2	?	14.6µM*	6.3	1.4	-10.0	14.6µM*
O=S1(=O)CCN(CCc2ccccc2)CC1	0.4%	2.1%	4.6	5.9	-3.8	7.4%
Cc1ccc(NC(=S)N=Nc2c(O)[nH]c3ccccc23)cc1	.	6.51µM*	-16.4	-15.1	0.0	7.31µM*
Cc1cccc(N=c2c([N+](=O)[O-])nn(-c3ccc(Cl)cc3)n2O)c1	.	4.2%	3.7	-3.6	22.2	0.8%
COc1ccc(CN(Cc2ccco2)c2cnc(S(C)(=O)=O)nc2C(=O)Nc2ccc(F)cc2)cc1	-3.8%	?	.	6.5	.	?
Cc1ccc(-c2nc3ccccc3s2)cc1S(=O)(=O)N1CCCC1	?	13µM*	24.4	12.3	-6.3	?
COCC(=O)Nc1cc(C(=O)N2CCCC2c2nccs2)c2c(c1)nc(-c1ccncc1)n2C (configuration not stated)	.	21.8%	.	.	.	-14.9%
O=C1c2cccc3cccc(c23)C(=O)N1Cc1cccnc1	-0.4%	1.4%	10.5	7.0	23.5	?
